# Experimental data taken from the OligoGym collection.
# Target: AP4E1
# Assay: pooled miR-30 sensor sort-seq; sequence = guide strand
# Details: shRNA
# Note: reference of the scale not given here.
row,Sequence,sensor-assay potency score (higher = more potent)
1,TTTTCTTCGTACAATCTCCTTA,0.18
2,TAACTTGAAGAAATCTCTGTGG,0.558
3,TATTTGTCTCTTTCAGTCCTGT,-0.0122
4,TTCATTATTACAGACTTCCATA,-0.778
5,TTTCTTTATACCTTCCAGCTTC,-0.271
6,TACAACTGTATTCACAAGGAGA,-0.841
7,TAATTTTTCTTCTTCGTGCTTG,0.244
8,AAGAACTTGAGATTGATCCTTT,0.655
9,TAAAGAAGCATCTACCACCAAG,-0.753
10,TTCATTGTCTGAATAAACCATG,-0.705
11,TTTCAGACTACTCAGTTCCTGC,-0.633
12,TACATTAATTCACTTGTCCTTT,-0.311

# Target: AP4S1
# Assay: as above
# Details: shRNA
row,Sequence,sensor-assay potency score (higher = more potent)
1,TAAATCAAGAAAACATTCCGGA,0.763
2,TATATCAGCTTAAAATCCTTAT,-0.456
3,TGAATGATGAACTGTCTGGAGA,-0.912
4,TTTGAATGATGAACTGTCTGGA,0.922
5,TAAATAGCCATCTCGTTCTCAG,-0.314
6,TTGTTCATTGGATCGAGAGAGA,-1.06
7,TTCATAAATAGCCATCTCGTTC,-1.14
8,TTATATTCAATGAAAGAGCATT,-1.02
9,TTGAATGATGAACTGTCTGGAG,0.198
10,ATTAACTCCAACCACAATGAAG,-1.9
11,TTAGAAAGTCGAGTCTGCCCTT,0.201
12,TAGAAAGTCGAGTCTGCCCTTG,-0.4
